From PubChem BioAssay
PNC assembly inh = High Content Assay for Compounds that inhibit the Assembly of the Perinucleolar Compartment. activity change (PNC), negative = inhibition, % at 10 µM. 140,000 tested, 3.1% active. PC3M PTB-GFP, PNC prevalence imaging, 16 h; active compounds read low. AID 2417, 2010;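 active = readout at or below -70, meaning at least 70% loss of cells showing the perinucleolar compartment, a nuclear body marking cancer cells; inconclusive = readout between -30 and a set limit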;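 note: plate controls were DMSO wells for no effect and camptothecin positive control wells for full effect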
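Compounds are pinned in duplicate onto adhered PC3M cells stably expressing GFP-tagged PTB and incubated 16 h at 37 C. Cells are then fixed, nuclei stained with Hoechst, and PNC-positive cells counted.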
ALDH1A1 inh = qHTS Assay for Inhibitors of Aldehyde Dehydrogenase 1 (ALDH1A1); AID 1030, 2008; Purified ALDH1A1, NADH fluorescence, propionaldehyde substrate; 220,000 tested, 7.3% active; Potency, µM (top dose mostly 75.3 µM), inactives show at the highest dose activity, negative = inhibition, most hits filed as inhibitors;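 note: potency is the fitted concentration of half-maximal effect; plate controls were no enzyme wells and a reference inhibitor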
IMPase Li inh = qHTS Assay for Identifying the Cell-Membrane Permeable IMPase Inhibitors: Potentiation with Lithium | CHO-M1 cells, IP1 TR-FRET (IP-One), carbachol + lithium | Potency, µM (top dose mostly 59.4 µM), inactives show top-dose activity, negative = IMPase inhibition, most hits filed as inhibitors | 210,000 tested, 0.35% active | AID 1457, 2008; active = well fitted inhibition curve with a large enough effect; inconclusive = small, poorly fitted or top-dose-only effect; inactive = no such curve, though single readings can be large or run the other way;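 note: IP1 builds up when IMPase is blocked and the TR-FRET signal falls; potency is the fitted concentration of half-maximal effect; plate controls were basal vehicle for no effect and high inhibitor control for full effect; nearly all actives have a fitted effect of over 50% in size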
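Concentration–response in CHO-M1 cells, lithium-potentiated; 30 min at 37C. IP1 detected by competitive TR-FRET after 10 min lysis at RT. Hill-fitted AC50.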
HPGD inh = qHTS Assay for Inhibitors of HPGD (15-Hydroxyprostaglandin Dehydrogenase); 15-hydroxyprostaglandin dehydrogenase [NAD(+)] (Homo sapiens), P15428; purified HPGD, NADH fluorescence kinetic, PGE2 substrate; Potency, µM, for the others: at the top dose activity change, negative = inhibition, actives largely listed as inhibitors; 150,000 tested, 4.3% active; AID 894, 2007; note: potency is the fitted concentration of half-maximal effect
Target sequence (P15428 whole entry, looked up): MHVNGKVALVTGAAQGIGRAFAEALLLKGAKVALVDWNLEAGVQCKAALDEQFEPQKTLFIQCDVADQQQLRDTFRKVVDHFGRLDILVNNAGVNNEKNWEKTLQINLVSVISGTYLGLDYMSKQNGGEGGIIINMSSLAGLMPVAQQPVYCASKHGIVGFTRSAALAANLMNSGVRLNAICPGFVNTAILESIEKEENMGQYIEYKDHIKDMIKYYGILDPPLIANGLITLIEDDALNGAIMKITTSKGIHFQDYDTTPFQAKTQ
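20 nM HPGD preincubated 15 min at room temperature with compound in 50 mM Tris-HCl pH 8, 0.01% Tween 20. Started with 1 mM NAD+ and 30 uM prostaglandin E2; NADH fluorescence (360/450 nm) read 5 times over 30-s intervals, last minus first.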
IMPase inh = qHTS Assay for Identifying the Cell-Membrane Permeable IMPase Inhibitors; AID 901, 2007; 120,000 tested, under 10 active; inhibition (IP1 accumulation), % at 46.1 µM; CHO-M1 cells, IP1 accumulation, HTRF TR-FRET ratio; Inositol monophosphatase 1 (Rattus norvegicus), P97697; active = well fitted curve in the direction sought with a large enough effect in the signal ratio, not every such curve was filed as active; inconclusive = small, poorly fitted or top-dose-only effect, or a change in a side signal; inactive = no such curve, though single readings can be large or run the other way; the % refers to the signal ratio;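 note: cells stimulated with carbachol in lithium chloride buffer; plate controls were DMSO basal wells for no effect and reference inhibitor wells for full effect; higher means more IMPase inhibition seen as more IP1 and lower FRET ratio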
Target sequence (P97697 whole entry, looked up): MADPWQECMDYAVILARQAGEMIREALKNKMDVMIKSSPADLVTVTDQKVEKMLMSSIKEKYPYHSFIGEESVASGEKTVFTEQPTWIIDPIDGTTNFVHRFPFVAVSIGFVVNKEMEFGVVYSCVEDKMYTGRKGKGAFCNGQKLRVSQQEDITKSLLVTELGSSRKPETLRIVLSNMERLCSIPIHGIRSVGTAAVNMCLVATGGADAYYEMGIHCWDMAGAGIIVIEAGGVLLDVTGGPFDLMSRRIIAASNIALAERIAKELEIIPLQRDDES
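The IP-One HTRF competitive assay in carbachol-stimulated CHO-M1 cells quantifies cellular IP1. Compounds spanned up to 46 uM final, and activity is expressed as AC50 from concentration-response fits of the ratio and donor data.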
* hit, by the source's call; ? = inconclusive; / = no result shown; [ ] = remark or other dose. Rows were chosen to be rich in hits. Some 11% of all compounds tested hit in one or more screens of this group. Unless noted, calls come from the whole dose curve; as a rule, active = well fitted inhibition curve with a large enough effect (not every such curve was filed as active); inconclusive = small, poorly fitted or top-dose-only effect, or another doubt; inactive = no such curve, though single readings can be large or run the other way. Unless noted, % is set by controls: 0 for no effect and ±100 for the full control effect.

SMILES | PNC assembly inh | ALDH1A1 inh | IMPase Li inh | HPGD inh | IMPase inh
Cc1ccc(S(=O)(=O)N(C)Cc2ccc(C(=O)N/N=C/c3ccc(OC(F)F)cc3)cc2)cc1 | -18.4 | ? | -1.5% | -8.4% | /
CCN=C1SC(CC(=O)NCCc2ccc(OC)c(OC)c2)C(=O)N1CC (centres undefined) | 9.5 | 20µM* | 7.4%[38.3 µM] | -4.5% | 11.3
Cc1oc2cc(O)cc(C)c2c(=O)c1-c1cnn(-c2ccccc2)c1 | -115.3* | ? | 16.1%[38.3 µM] | ? | 9.3
CN(C)c1ccc(C2N([C@H](C#N)c3ccc(N(C)C)cc3)CCCN2[C@@H](C#N)c2ccc(N(C)C)cc2)cc1 (some centres undefined) | / | 1µM* | -17.0% | -7.4% | /
CCCCCOc1ccc(N2C(=O)CC(N(O)c3ccccc3)C2=O)cc1 (centres undefined) | 11.2 | ? | -9.8%[38.3 µM] | -11.4% | -5.5
Cc1nc(SCC(=O)NC(C)(C#N)C2CC2)c2c(-c3cccs3)csc2n1 (centres undefined) | ? | -12.2% | 4.2% | -19.6% | 7.5
O=C(CSc1nc2ccccc2c(=O)n1-c1ccc(SC(F)F)cc1)Nc1ccc(N2CCOCC2)cc1 | / | 10µM* | -1.4% | / | /
O=C1C(=O)N(CNc2ccccn2)c2ccccc21 | 18.4 | 3.16µM* | -0.6%[38.3 µM] | -17.1% | 4.3
CCCCn1c(=O)nc2n(-c3ccc(OC)cc3)c3ccccc3cc-2c1=O | / | 8.91µM* | ? | / | /
Cc1ccc(NS(=O)(=O)c2ccc(OCC(=O)NCc3ccncc3)cc2)cc1 | ? | 12.8% | 3.3% | -6.0% | -7.0
c1ccc(CSc2nnc(-c3ccncc3)o2)cc1 | 16.8 | ? | 15.5%[38.3 µM] | -18.2% | 1.8
Cn1cc(-c2nc3cnc(Oc4cccc(Cl)c4)nc3n(CCC#N)c2=O)c2ccccc21 | / | 1.8% | 0.8% | -3.2% | /
Cc1ccccc1OCC(=O)NC(=S)Nc1ccc(N2CCOCC2)c(Cl)c1 | -18.8 | ? | 8.7%[38.3 µM] | -25.6% | 6.7
COc1ccc(S(=O)(=O)N2CCC(C(=O)N3CCc4ccccc4C3)CC2)cc1 | 4.9 | ? | -2.2%[38.3 µM] | 35.5µM* | -7.4
CCOC(=O)C1Oc2ccccc2C(c2ccccc2)=C1C(C)=O (centres undefined) | / | ? | 19.8% | -15.1% | /
COc1ccc(C(=O)OCCNC(=O)c2c(Cl)nc3ccccn23)cc1 | ? | -0.2% | 5.6%[38.3 µM] | 25.1µM* | 0.9
COc1ccc(CSCCN)cc1Cl | -96.3* | 3.5% | 11.6%[38.3 µM] | 2.5% | 0.1
CCOc1cc(C(=O)NC(=S)Nc2ccc(Cl)c(C(=O)O)c2)cc(OCC)c1OCC | / | 18.9µM* | / | / | /
O=C(O)C1Cc2ccccc2CN1C(=O)c1ccccc1Cl (centres undefined) | -18.3 | 7.6% | -17.0%[38.3 µM] | -4.4% | -7.8
Cc1ccc(-n2c(-c3ccccc3)c[nH]c2=S)cc1 | / | 2.5% | -2.8% | / | /
Nc1ccc(SC(F)(F)F)cc1 | / | 20µM* | 1.2% | / | /
COC(=O)c1ccccc1NC(=S)NC(=O)c1cccc2ccccc12 | -1.4 | 10µM* | -6.0%[38.3 µM] | -23.6% | 4.6
COc1ccc(Nc2ccnc(Nc3ccc(OC)cc3)n2)cc1 | -93.4* | ? | 10.8% | -6.2% | /
CCCCC/C=C\C\C=C/C=C/C=C/[C@@H](SC[C@H](N)C(=O)O)[C@@H](O)CCCC(=O)O | / | 10.0% | -13.1% | / | /
C=C(C)C1CC=C(C)/C(=N/NC(=S)Nc2ccccc2)C1 (centres undefined) | 37.2 | 35.5µM* | 1.7% | -15.5% | /
SMILES | PNC assembly inh | ALDH1A1 inh | IMPase Li inh | HPGD inh | IMPase inh
Cc1nc2cc3nc(C)sc3cc2s1 | 24.5 | 1.78µM* | -11.3%[38.3 µM] | 12.6µM* | -2.4
CC(C)c1ccc(C2CC(=O)c3cnc(N4CCc5ccccc5C4)nc3C2)cc1 (centres undefined) | 47.7 | -9.7% | 11.7%[38.3 µM] | -20.2% | 5.7
Cc1ccc(S(=O)(=O)N2CCC(=O)N(C(COCc3ccccc3)C(C)C)CC2)cc1 (centres undefined) | 22.0 | ? | 11.3% | -6.5% | /
Cc1ccccc1-c1noc(-c2ccccc2C(=O)NCc2ccco2)n1 | / | 14.1µM* | / | / | /
CN1/C(=C\C(=S)NC(=O)c2ccc([N+](=O)[O-])cc2)C(C)(C)c2ccccc21 | -9.9 | 35.5µM* | -5.8% | -1.4% | -2.5
CCSc1nc2cc(OC)c(OC)cc2c(=O)n1CC | 6.7 | 8.91µM* | 45.0%[38.3 µM] | -12.7% | -3.6
Cc1cc(OC(=O)c2ccco2)c2c(C)cc(=O)oc2c1 | ? | ? | -7.6%[38.3 µM] | -12.4% | -15.0
COc1ccc(CNC(=O)C2CCC(CNS(=O)(=O)c3cccc4nsnc34)CC2)cc1 (centres undefined) | ? | ? | 3.4%[38.3 µM] | -3.0% | -3.6
CCOc1ccc(N(CC(=O)Nc2ccccc2C(=O)N2CCOCC2)S(=O)(=O)c2ccc(F)cc2)cc1 | ? | 8.2% | 5.0% | -11.8% | /
CO[C@@H]1COC(=O)[C@H]2CCCN2C(=O)C/C=C\[C@@H](C)[C@H](OC)COC(=O)[C@H]2CCCN2C(=O)C/C=C\[C@H]1C | / | -1.9%[13.5 µM] | / | / | /
C=CS(=O)(=O)c1sc(Cl)c(N2CCOCC2)c1[N+](=O)[O-] | / | 0.224µM* | 20.5% | / | /
CSc1nncc(/C(C)=N\Nc2cccc(C)c2)n1 | 30.1 | 8.91µM* | -0.1%[38.3 µM] | -13.4% | 7.1
COc1ccc(-c2nn3c(COc4ccccc4)nnc3s2)cc1OC | ? | ? | 2.2%[38.3 µM] | ? | 9.4
O=C(NCc1cccs1)C1CCC(CNS(=O)(=O)c2cccs2)CC1 (centres undefined) | -15.5 | 14.1µM* | 7.1%[38.3 µM] | -7.6% | -5.6
CCCC(=O)NC(=S)Nc1ccccc1C(=O)OC | -108.4* | ? | 2.4%[38.3 µM] | -28.4% | 2.2
CCN1/C(=C/c2ccc3cc(C)cc(C)c3[n+]2CC)Sc2cc(C)ccc21 | / | 20µM* | 11.2µM* | / | /
COC(=O)N[C@@H](CCc1ccccc1)/C(C(=O)OC)=C(\C)NCc1ccccc1 | / | 9.3% | 11.5% | -2.7% | /
CC(=O)Nc1ccc(C(=O)/C=C/c2ccco2)cc1 | 86.4 | ? | 1.5% | -27.4% | 5.4
Cc1cc(CNCc2c(C(=O)N3CCCCCCC3)nc3ccc(Cl)cn23)nn1C | / | 15.8µM* | 14.6% | / | /
O=C(Nc1ccc(-c2cn3ccsc3n2)cc1)C1CCCC1 | -2.8 | -9.8% | 15.7%[38.3 µM] | 14.1µM* | 2.5
CCCCC(c1nnnn1Cc1ccco1)N1CCN(C(=O)c2ccco2)CC1 (centres undefined) | 43.0 | 14.1µM* | 24.2%[38.3 µM] | 0.2% | 8.5
O=C(c1ccccc1)N1CCN(c2nc3ccc([N+](=O)[O-])cc3s2)CC1 | / | 10µM* | 5.6% | / | /
CN(C)c1ccc(-c2cncnc2-n2ccnc2)cc1 | / | ? | 23.3% | / | /
Fc1cc(F)c(F)c(SCCc2ccncc2)c1F | ? | 7.94µM* | 11.4%[38.3 µM] | ? | 17.1
Cc1cc(=Nc2ccc3c(c2)c(N)cc(C)[n+]3C)nc(N)n1C | / | -4.4%[13.5 µM] | 3.5% | -10.0% | /
CCCCNS(=O)(=O)c1ccc(OC)c(Cl)c1Cl | 30.1 | ? | 7.0%[38.3 µM] | -17.2% | 1.4
NC(=O)c1c(NC(NC(=O)c2ccco2)C(=O)c2ccc(Cl)cc2)sc2c1CCCC2 (centres undefined) | -10.3 | 17.8µM* | 3.1%[38.3 µM] | -20.4% | 5.3
O=C(c1ccc(S(=O)(=O)c2ccccc2Cl)c([N+](=O)[O-])c1)N1CCN(Cc2ccccc2)CC1 | ? | 14.1µM* | 8.2% | -12.5% | /
